Source: PubChem BioAssay AID1159580 (chemical genetic matrix, 2015)
The campaign covered roughly 5,500 compounds. About 2,000 (36%) were called active. Roughly 18% stayed inconclusive and do not appear here. Rule as the data show it: active = normalized growth mostly below about 0.91 (no sharp cut-off); inconclusive = no clear call, values can overlap the other calls; inactive = mostly above about 0.92. This is one part of the list.

Experiment: chemical genetic growth profiling, strain panel (AID 1159580);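 also: tested at 20 µM; growth read once vehicle control cultures reached saturation at 30 °C; 1 = growth at the plate median or of vehicle wells; lower values mean less growth of the strain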
Settings: growth OD

Measured: normalized growth

Cc1cc(O)c2c(c1O)C(=O)c1c(O)cc(C)c(O)c1C2=O
active: S. cerevisiae deletion strains, locus YLR039C, strain RIC1, hits give low values 0.635 | S. cerevisiae deletion strains, locus YML120C, strain ndi1, hits give low values 0.912 | S. cerevisiae deletion strains, locus YOL006C, strain TOP1, hits give low values 0.491
inactive: S. cerevisiae deletion strains, locus YJR075W, strain HOC1, hits give low values 1.01 | S. cerevisiae deletion strains, locus YKL009W, strain mrt4, hits give low values 1.05 | S. cerevisiae deletion strains, locus YKL068W, hits give low values 0.995 | S. cerevisiae deletion strains, locus YKL085W, strain MDH1 (second series), hits give low values 1.01 | S. cerevisiae deletion strains, locus YKL085W, strain MDH1, hits give low values 1.01 | S. cerevisiae deletion strains, locus YKL160W, strain elf1, hits give low values 0.985 | S. cerevisiae deletion strains, locus YKL190W, strain CNB1, hits give low values 0.984 | S. cerevisiae deletion strains, locus YKR001C, strain vps1, hits give low values 0.971 | S. cerevisiae deletion strains, locus YKR026C, strain gcn3, hits give low values 0.979 | S. cerevisiae deletion strains, locus YKR091W, strain srl3, hits give low values 0.968 | S. cerevisiae deletion strains, locus YLL001W, strain dnm1, hits give low values 0.966 | S. cerevisiae deletion strains, locus YLL026W, hits give low values 0.988 | S. cerevisiae deletion strains, locus YLL041C, strain sdh2, hits give low values 0.981 | S. cerevisiae deletion strains, locus YLR027C, strain aat2, hits give low values 0.966 | S. cerevisiae deletion strains, locus YLR058C, strain SHM2, hits give low values 0.93 | S. cerevisiae deletion strains, locus YLR102C, strain apc9, hits give low values 0.999 | S. cerevisiae deletion strains, locus YLR113W, strain HOG1, hits give low values 1.03 | S. cerevisiae deletion strains, locus YLR221C, strain rsa3, hits give low values 0.948 | S. cerevisiae deletion strains, locus YLR258W, strain gsy2, hits give low values 0.977 | S. cerevisiae deletion strains, locus YLR262C, strain YPT6 (second series), hits give low values 0.887 | S. cerevisiae deletion strains, locus YLR262C, strain YPT6, hits give low values 0.675 | S. cerevisiae deletion strains, locus YLR268W, strain sec22, hits give low values 0.964 | S. cerevisiae deletion strains, locus YLR320W, strain mms22, hits give low values 0.965 | S. cerevisiae deletion strains, locus YLR330W, strain CHS5, hits give low values 0.956 | S. cerevisiae deletion strains, locus YLR342W, strain FKS1 (second series), hits give low values 0.981 | S. cerevisiae deletion strains, locus YLR342W, strain FKS1, hits give low values 0.98 | S. cerevisiae deletion strains, locus YLR357W, strain rsc2, hits give low values 0.976 | S. cerevisiae deletion strains, locus YLR370C, strain arc18, hits give low values 0.987 | S. cerevisiae deletion strains, locus YLR371W, strain rom2, hits give low values 1 | S. cerevisiae deletion strains, locus YLR384C, strain iki3, hits give low values 0.962 | S. cerevisiae deletion strains, locus YLR418C, strain cdc73, hits give low values 1.02 | S. cerevisiae deletion strains, locus YML016C, strain PPZ1, hits give low values 0.958 | S. cerevisiae deletion strains, locus YML032C, strain rad52, hits give low values 0.974 | S. cerevisiae deletion strains, locus YML124C, strain tub3, hits give low values 0.997 | S. cerevisiae deletion strains, locus YMR058W, strain fet3, hits give low values 0.923 | S. cerevisiae deletion strains, locus YMR078C, strain ctf18, hits give low values 0.981 | S. cerevisiae deletion strains, locus YMR125W, strain sto1, hits give low values 0.99 | S. cerevisiae deletion strains, locus YMR129W, hits give low values 0.981 | S. cerevisiae deletion strains, locus YMR205C, strain PFK2, hits give low values 0.993 | S. cerevisiae deletion strains, locus YMR223W, strain ubp8, hits give low values 0.989 | S. cerevisiae deletion strains, locus YMR231W, strain pep5, hits give low values 0.959 | S. cerevisiae deletion strains, locus YMR263W, strain SAP30, hits give low values 1.01 | S. cerevisiae deletion strains, locus YMR307W, strain GAS1, hits give low values 0.778 | S. cerevisiae deletion strains, locus YNL067W, strain RPL9B, hits give low values 0.991 | S. cerevisiae deletion strains, locus YNL071W, strain lat1, hits give low values 0.984 | S. cerevisiae deletion strains, locus YNL128W, strain TEP1, hits give low values 0.96 | S. cerevisiae deletion strains, locus YNL153C, strain GIM3, hits give low values 0.965 | S. cerevisiae deletion strains, locus YNL183C, strain NPR1, hits give low values 0.951 | S. cerevisiae deletion strains, locus YNL209W, strain ssb2, hits give low values 0.969 | S. cerevisiae deletion strains, locus YNL233W, strain BNI4, hits give low values 0.982 | S. cerevisiae deletion strains, locus YNL248C, strain rpa49, hits give low values 0.95 | S. cerevisiae deletion strains, locus YNL250W, strain rad50, hits give low values 0.974 | S. cerevisiae deletion strains, locus YNL271C, strain bni1, hits give low values 0.987 | S. cerevisiae deletion strains, locus YNL298W, strain CLA4, hits give low values 0.98 | S. cerevisiae deletion strains, locus YNL307C, strain MCK1, hits give low values 1.01 | S. cerevisiae deletion strains, locus YNL322C, strain KRE1 (second series), hits give low values 0.944 | S. cerevisiae deletion strains, locus YNL322C, strain KRE1, hits give low values 0.984 | S. cerevisiae deletion strains, locus YNR049C, strain mso1, hits give low values 0.965 | S. cerevisiae deletion strains, locus YNR052C, strain pop2, hits give low values 0.98 | S. cerevisiae deletion strains, locus YOL012C, strain htz1 1.11 | S. cerevisiae deletion strains, locus YOL147C, strain pex11, hits give low values 1 | S. cerevisiae deletion strains, locus YOR001W, strain rrp6, hits give low values 0.962 | S. cerevisiae deletion strains, locus YOR061W, strain CKA2, hits give low values 0.934 | S. cerevisiae deletion strains, locus YOR069W, strain VPS5, hits give low values 0.975 | S. cerevisiae deletion strains, locus YOR070C, strain gyp1, hits give low values 0.972 | S. cerevisiae deletion strains, locus YOR080W, strain dia2, hits give low values 0.974 | S. cerevisiae deletion strains, locus YOR083W, strain WHI5, hits give low values 0.964 | S. cerevisiae deletion strains, locus YOR106W, strain vam3, hits give low values 0.937 | S. cerevisiae deletion strains, locus YOR136W, strain idh2, hits give low values 1.01 | S. cerevisiae deletion strains, locus YOR144C, strain elg1, hits give low values 0.988 | S. cerevisiae deletion strains, locus YOR184W, strain ser1, hits give low values 1.02 | S. cerevisiae deletion strains, locus YOR231W, strain MKK1, hits give low values 0.996 | S. cerevisiae deletion strains, locus YOR265W, strain rbl2, hits give low values 0.971 | S. cerevisiae deletion strains, locus YOR270C, strain vph1, hits give low values 0.841 | S. cerevisiae deletion strains, locus YOR290C, strain snf2, hits give low values 0.914 | S. cerevisiae deletion strains, locus YOR316C, strain cot1, hits give low values 0.997 | S. cerevisiae deletion strains, locus YPL051W, strain arl3, hits give low values 0.953 | S. cerevisiae deletion strains, locus YPL055C, strain LGE1, hits give low values 1.01 | S. cerevisiae deletion strains, locus YPL078C, strain atp4, hits give low values 0.982 | S. cerevisiae deletion strains, locus YPL106C, strain sse1, hits give low values 0.953 | S. cerevisiae deletion strains, locus YPL240C, strain hsp82, hits give low values 0.98 | S. cerevisiae deletion strains, locus YPL241C, strain CIN2, hits give low values 0.995 | S. cerevisiae deletion strains, locus YPL256C, strain CLN2, hits give low values 0.993 | S. cerevisiae deletion strains, locus YPR119W, strain clb2, hits give low values 0.986 | S. cerevisiae deletion strains, locus YPR141C, strain kar3, hits give low values 0.978 | S. cerevisiae deletion strains, locus YPR163C, strain tif3, hits give low values 1 | S. cerevisiae deletion strains, locus YPR167C, strain met16, hits give low values 0.989 | S. cerevisiae deletion strains, strain wtn01, hits give low values 0.998 | S. cerevisiae strains, strain wild type, hits give low values 0.989
